{"source": "PubChem BioAssay AID624305", "about": "(National Center for Advancing Translational Sciences (NCATS), 2012)", "note": "Records with an inconclusive call do not appear. Unmarked numbers belong to inactive results. Calls of active or inactive are those of the source. Calls follow the shape of the dose curve; as a rule, active = well fitted activation curve with a large enough effect; inconclusive = small, poorly fitted or top-dose-only effect; inactive = no such curve, though single readings can be large or run the other way. Potency is read from the fitted curve at half-maximal effect.", "data": [{"test": "qHTS assay for re-activators of p53 using a Luc reporter: Hit Validation; also: nearly all actives have a fitted effect of over 75% in size; as to activation: 0% is about no effect", "conditions": "p53-responsive luciferase reporter cells, luminescence, H1299 line expressing heat-sensitive Ala138Val p53; series mostly up to 46.1 µM; activation: at the top concentration", "outline": "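Hit confirmation with a 1:5 dilution series, at 37 deg C for 24 hrs, in H1299 cells co-expressing temperature-sensitive p53-A138V and p53-responsive luciferase. Nocodazole served as control; luminescence read after 10 min with detection reagent.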", "units": {"activation": "%"}, "values": [{"smiles": "Cc1cc(C)c2nc(NNC(=O)c3ccc(S(=O)(=O)N4CCCC(C)C4)cc3)sc2c1", "note": "(stereo not drawn)", "activation": -83.9}, {"smiles": "CC(=O)/C=C(\\C)Nc1ccc(-c2cnc(-c3ccccc3)o2)cc1", "Potency": "2590 nM (active)"}, {"smiles": "OC1(C2(O)CC(c3ccccc3)ON2)CCCCC1", "note": "(stereo not drawn)", "activation": -85.4}, {"smiles": "CC12CN(C(=O)c3cccc([N+](=O)[O-])c3)C3(C#N)CC1CCC23C", "note": "(stereo not drawn)", "activation": -21.4}, {"smiles": "COc1ccc2c(c1)Cc1sc(NC(C)=O)nc1-2", "Potency": "11600 nM (active)"}, {"smiles": "CC(C)N1C(=O)CN(C2CCCCCC2)C(=O)C1c1ccccc1F", "note": "(stereo not drawn)", "activation": 29.7}, {"smiles": "CCN1C(=S)SC(=O)C1=C1C=C(C)N(CCO)C(C)=C1", "Potency": "1300 nM (active)"}, {"smiles": "C/C(=N\\NC(=O)c1cc(C)nc2ccccc12)c1ccccn1", "Potency": "16400 nM (active)"}, {"smiles": "COC(=O)c1nn(-c2ccc(-c3ccccc3)cc2)cc1O", "Potency": "92 nM (active)"}, {"smiles": "O=C(Nc1ccc(COc2ccccc2)cc1)c1cccc([N+](=O)[O-])c1", "activation": 21.9}, {"smiles": "COc1cc(CN2CCCCC2C(=O)Nc2ccc(Oc3ccccc3)nc2)ccc1O", "note": "(stereo not drawn)", "activation": 8.85}, {"smiles": "O=C(c1cccc(S(=O)(=O)NCc2ccc3c(c2)OCO3)c1)N1CCCC1", "activation": -4.69}, {"smiles": "O=C(O)/C=C/c1nc(-c2ccccc2)n2ccccc12", "activation": 9.9}, {"smiles": "CC1(C)NC(=O)N(CC(=O)N2CCN(S(=O)(=O)c3ccccc3C(F)(F)F)CC2)C1=O", "activation": 16.7}, {"smiles": "Cc1cccc(Nc2cc(=O)[nH]c(=O)[nH]2)c1C", "activation": 0}, {"smiles": "COc1ccc(N2C(=O)CC(Cc3ccc(Br)cc3)C2=O)cc1", "note": "(stereo not drawn)", "activation": -1.56}, {"smiles": "COc1ccc(C(=O)O/N=C(\\N)c2ccccc2)c(OC)c1", "Potency": "366 nM (active)"}, {"smiles": "Cc1cc(C)nc(SCC(=O)OCC(=O)Nc2nc3ccccc3s2)n1", "activation": 24}]}]}
